Among all 310,000 compounds or so, about 14,000 (4.5%) showed an effect of 50% or more. Effects have a minus sign here. Many of the other results were omitted from the sample, so strong results are more common in it than they were.
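Also: peak tail current of the secondary pulse compared with the same well before compound.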

Sequence of human ether-à-go-go-related gene (hERG) potassium channel (Q12809 whole entry, looked up): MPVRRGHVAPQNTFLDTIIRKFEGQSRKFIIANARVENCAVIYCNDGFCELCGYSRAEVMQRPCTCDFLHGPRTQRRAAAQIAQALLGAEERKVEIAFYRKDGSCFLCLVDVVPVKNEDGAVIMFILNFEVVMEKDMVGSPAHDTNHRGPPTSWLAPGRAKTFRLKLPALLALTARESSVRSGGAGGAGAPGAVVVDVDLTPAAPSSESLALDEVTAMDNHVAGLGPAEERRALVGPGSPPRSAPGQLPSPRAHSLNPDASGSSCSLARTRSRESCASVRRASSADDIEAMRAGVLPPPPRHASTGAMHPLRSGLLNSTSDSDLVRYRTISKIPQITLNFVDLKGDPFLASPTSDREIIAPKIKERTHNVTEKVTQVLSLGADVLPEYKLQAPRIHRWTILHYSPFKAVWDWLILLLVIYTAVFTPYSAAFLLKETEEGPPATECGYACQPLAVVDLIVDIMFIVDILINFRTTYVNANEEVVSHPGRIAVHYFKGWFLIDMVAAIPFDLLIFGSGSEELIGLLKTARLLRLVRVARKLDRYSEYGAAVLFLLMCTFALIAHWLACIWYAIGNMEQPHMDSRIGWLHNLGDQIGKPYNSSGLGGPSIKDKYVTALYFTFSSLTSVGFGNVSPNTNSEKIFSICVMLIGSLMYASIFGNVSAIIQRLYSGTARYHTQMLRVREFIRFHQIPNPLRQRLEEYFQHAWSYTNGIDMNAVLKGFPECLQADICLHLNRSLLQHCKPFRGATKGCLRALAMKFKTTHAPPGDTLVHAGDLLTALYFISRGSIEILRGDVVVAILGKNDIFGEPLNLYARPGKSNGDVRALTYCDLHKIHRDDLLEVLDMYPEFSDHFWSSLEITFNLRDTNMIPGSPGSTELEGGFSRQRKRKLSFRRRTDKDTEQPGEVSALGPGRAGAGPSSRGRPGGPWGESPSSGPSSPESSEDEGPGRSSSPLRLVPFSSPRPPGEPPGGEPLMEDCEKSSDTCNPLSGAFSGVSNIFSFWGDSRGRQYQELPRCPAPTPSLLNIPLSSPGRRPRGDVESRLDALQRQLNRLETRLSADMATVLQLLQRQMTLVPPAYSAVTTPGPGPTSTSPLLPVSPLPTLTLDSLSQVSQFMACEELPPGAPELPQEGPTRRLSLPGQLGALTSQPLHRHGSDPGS

The assay addresses human ether-à-go-go-related gene (hERG) potassium channel (human, UniProt Q12809). The experiment in a line: primary screen, population patch clamp on CHO cells stably expressing hERG; higher = less effect of the substance.
Consider `CC(C)CN1CCN(Cc2cc3ccccc3[nH]2)CC1CCO` (stereo not drawn), for which the “hERG current change (%, negative = inhibition) at 10uM” value came out at -8.69%.

Turning to `Cl.OCCN(CCO)CC(O)CN(c1ccccc1)c1ccccc1` (stereo not drawn), the “hERG current change (%, negative = inhibition) at 10uM” value came to -14.6%.

`CC(=O)OCC(=O)N1CCN(c2ccc([N+](=O)[O-])cc2)CC1`: the “hERG current change (%, negative = inhibition) at 10uM” value is recorded as -63.3%.

For the compound `Cc1occc1-c1nnc(SCC(=O)Nc2ccccc2)n1CCc1ccccc1`, the “hERG current change (%, negative = inhibition) at 10uM” value is recorded as -67%.

For the compound `O=C(CSc1nc2ccccc2n1-c1ccccc1)Nc1ncc(Cl)cc1Cl`, the “hERG current change (%, negative = inhibition) at 10uM” value is 12.1%.

On to `COC(=O)C1(Cc2cc(-c3ccc(Cl)cc3)no2)CCN(C(=O)OC(C)(C)C)CC1`, for which the “hERG current change (%, negative = inhibition) at 10uM” value worked out at -22.8%.

On to `CSc1cccc(NC(=S)N(CCCN2CCC(C)CC2)Cc2cccs2)c1`, for which the “hERG current change (%, negative = inhibition) at 10uM” value was -72.9%.

For the compound `O=C(c1sc2ccccc2c1Cl)N1CCN(c2ncccn2)CC1`, the “hERG current change (%, negative = inhibition) at 10uM” value is -9.78%.

As to `CCOC(=O)C1(CCOc2ccccc2)CCN(Cc2cccc3nonc23)CC1`, the “hERG current change (%, negative = inhibition) at 10uM” value is reported as -28.6%.

For `CCc1ccccc1NC(=O)CN1CCN(CC(=O)Nc2cc(C)ccc2OC)CC1`, the “hERG current change (%, negative = inhibition) at 10uM” value is -28.4%.

As for `CCc1ccccc1NC(=O)Cn1nnc(C(=O)NCc2cccs2)c1N`, the “hERG current change (%, negative = inhibition) at 10uM” value is 13.8%.

As for `O=C(CSc1nccn1Cc1ccccc1)Nc1ccccc1`, the “hERG current change (%, negative = inhibition) at 10uM” value is reported as 12.4%.

As to `COc1ccc(NC(=O)c2cc([N+](=O)[O-])ccc2NC(=O)CNCc2ccccn2)c(OC)c1`, the “hERG current change (%, negative = inhibition) at 10uM” value was determined as 7.29%.

`CC(=O)N1CCN(c2ccc([N+](=O)[O-])c(-n3nc(C)cc3C)c2)CC1`: the “hERG current change (%, negative = inhibition) at 10uM” value is on record as -51.9%.

Take `O=C(N[C@H]1CC1c1ccccc1)c1ccc([N+](=O)[O-])cc1` (stereo partly drawn): the “hERG current change (%, negative = inhibition) at 10uM” value is given as -6.56%.

Consider `COC(=O)C1CC(O)CN1C(=O)c1ccco1` (stereo not drawn), for which the “hERG current change (%, negative = inhibition) at 10uM” value is listed as 10.6%.

For the compound `CC(=O)NN1C(=O)/C(=C/c2ccc(Br)o2)SC1=S`, the “hERG current change (%, negative = inhibition) at 10uM” value stood at 2.1%.

On to `CCOC(=O)C1CCN(Cc2ccc(C(=O)OC)cc2)CC1`, for which the “hERG current change (%, negative = inhibition) at 10uM” value was found to be -14.6%.

`CC1CN(c2nc3ccccn3c(=O)c2/C=C(\C#N)C(N)=O)CC(C)O1` (stereo not drawn): the “hERG current change (%, negative = inhibition) at 10uM” value is recorded as 21.1%.

As to `Cc1ccc(-n2ncc3c(=O)n(CC(=O)NC4CCCC4)cnc32)cc1C`, the “hERG current change (%, negative = inhibition) at 10uM” value is reported as 5.66%.

On to `Cc1ccc2c(CC(=O)OCc3cc(=O)n4c(n3)sc3ccccc34)coc2c1`, for which the “hERG current change (%, negative = inhibition) at 10uM” value is reported as 5.05%.

With `CCn1cc(/C=C/c2cc[n+](C)cc2)c2ccccc21.[I-]`, the “hERG current change (%, negative = inhibition) at 10uM” value is listed as -56.1%.

Take `Cc1ccc(S(=O)(=O)N(C)C)cc1NC(=O)CN1C(=O)NC(Cc2ccccc2)C1=O` (stereo not drawn): the “hERG current change (%, negative = inhibition) at 10uM” value is listed as 8.61%.

In the case of `CC(C)N1CCC(N2CCN(Cc3cccc4nonc34)CC2CCO)CC1` (stereo not drawn), the “hERG current change (%, negative = inhibition) at 10uM” value worked out at 3.08%.

`O=C(NCc1cccc(Cl)c1)c1ccc2c(c1)OCO2`: the “hERG current change (%, negative = inhibition) at 10uM” value amounted to 0.973%.

For `N#Cc1ccc(C(c2nnnn2CCc2ccccc2)N2CCCCCC2)cc1` (stereo not drawn), the “hERG current change (%, negative = inhibition) at 10uM” value was determined as -26.3%.

Regarding `COc1cccc2cc(/C(C)=N/NC(=O)c3ccco3)oc12`, the “hERG current change (%, negative = inhibition) at 10uM” value is recorded as -52.2%.

`Cc1ccc(CSc2nc3ccccc3c(=O)n2Cc2ccco2)cc1`: the “hERG current change (%, negative = inhibition) at 10uM” value is listed as 8.42%.

Regarding `O=C1NNC(=O)C1c1ccccc1`, the “hERG current change (%, negative = inhibition) at 10uM” value is 25.7%.

Turning to `CN1CCN(c2ccc([N+](=O)[O-])cc2C(=O)c2ccc(Br)cc2)CC1`, the “hERG current change (%, negative = inhibition) at 10uM” value is recorded as -69.5%.

As for `CC(C)n1ncc2c(C(=O)N3CCN(c4ccccc4)CC3)cc(-c3ccccc3)nc21`, the “hERG current change (%, negative = inhibition) at 10uM” value is given as 17.2%.

Take `COc1ccc(CCN(C)C(=O)CCCN2C(=O)c3cccc4cccc(c34)C2=O)cc1OC`: the “hERG current change (%, negative = inhibition) at 10uM” value is -35.5%.

Take `CN1CCN(CC(=O)Nc2ccccc2Sc2ccccc2)CC1.O=C(O)C(=O)O`: the “hERG current change (%, negative = inhibition) at 10uM” value is on record as -65.3%.

`O=C(NC1CCCCC1)C1CCCN1S(=O)(=O)c1ccc(F)cc1` (stereo not drawn): the “hERG current change (%, negative = inhibition) at 10uM” value is -0.938%.

For `O=C(COC(=O)c1ccc(S(=O)(=O)N2CCCC2)cc1)NCc1ccco1`, the “hERG current change (%, negative = inhibition) at 10uM” value turned out to be -10.1%.

`CC(=O)Nc1ccc(S(=O)(=O)Nc2nc3ccccc3nc2Nc2ccccc2)cc1`: the “hERG current change (%, negative = inhibition) at 10uM” value is reported as 10.3%.

As to `O=C(NCc1cccc(F)c1)C1CCC(=O)N(CC2CCCCC2)C1` (stereo not drawn), the “hERG current change (%, negative = inhibition) at 10uM” value is listed as -9.08%.

As to `Cc1ccc(C)c(S(=O)(=O)NC(C)C(=O)Nc2ccc(-c3nc4ccccc4s3)cc2)c1` (stereo not drawn), the “hERG current change (%, negative = inhibition) at 10uM” value is given as 2.9%.

Regarding `CN(CC(O)COc1ccc2ccccc2c1)C1CCCCC1.Cl` (stereo not drawn), the “hERG current change (%, negative = inhibition) at 10uM” value was -45.2%.

Regarding `O=C(NNc1ccccn1)C(=O)NNS(=O)(=O)c1ccc(F)cc1`, the “hERG current change (%, negative = inhibition) at 10uM” value was determined as 12.5%.

On to `N#Cc1cc([N+](=O)[O-])cnc1N(CCO)CCO`, for which the “hERG current change (%, negative = inhibition) at 10uM” value is on record as -1.1%.

As for `C#CCOc1nc(Nc2cccc([N+](=O)[O-])c2)nc(OCC#C)n1`, the “hERG current change (%, negative = inhibition) at 10uM” value is -10.1%.

As for `COC(=O)c1cccc(NC(=S)N2CCN(c3ccccc3F)CC2)c1`, the “hERG current change (%, negative = inhibition) at 10uM” value turned out to be 5.71%.

On to `COc1ccc(CNC(=O)C(c2ccncc2)N(C(=O)Cc2cccs2)c2ccc(C)cc2)cc1` (stereo not drawn), for which the “hERG current change (%, negative = inhibition) at 10uM” value was -15.7%.

On to `CCOc1ncccc1C(=O)OCc1csc(CC(=O)Nc2ccccc2C)n1`, for which the “hERG current change (%, negative = inhibition) at 10uM” value came out at 0.199%.

The values are drawn from article PMC4336329 (PLoS ONE, 2015).
